Screening data from PubChem.
KB-3-1 tox = qHTS assay for MDR1-selective chemotherapeutics: Primary screen using the parental adenocarcinoma cell KB-3-1. KB-3-1 viability, CellTiter-Glo ATP luminescence, 72 h. Potency, µM (series often up to 46.1 µM), most hits filed as cytotoxic. 1.4% of 400,000 active. AID 1347075, 2019; also: % is scaled to controls: 0 for no effect and ±100 for the full control effect; nearly all actives have a fitted effect of over 60% in size
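Cells are dispensed, compounds pinned in, plates held at 37 °C for 72 h, then CellTiter-Glo is added and luminescence read after 10 minutes. Cell line: parental KB-3-1 in phenol-red-free DMEM, 10% FBS.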
HT1080-NT tox = qHTS for induction of synthetic lethality in tumor cells producing 2HG: qHTS for the HT-1080-NT fibrosarcoma cell line | Potency, µM (top dose mostly 46.1 µM), inactives show top-dose activity, negative = less viability, usual class: cytotoxic | HT-1080-NT fibrosarcoma viability, CellTiter-Glo ATP luminescence, 48 h | 1.6% of 360,000 active;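 also: NT is the 2HG producing partner of a matched IDH1 knockdown line; 0% = DMSO-treated cells and -100% = media-only wells without cells; nearly all actives have a fitted effect of over 55% in size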
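Fibrosarcoma NT cells, 750 per well in 5% FBS RPMI, were exposed to compound for 48 hours. Viability: CellTiter-Glo luminescence.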
HT1080 IDH1KD tx = qHTS for induction of synthetic lethality in tumor cells producing 2HG: qHTS for the HT-1080-IDH1KD cell line | Potency, µM (highest dose often 46.1 µM), for inactives: at the top dose activity, negative = toxicity, hits mostly cytotoxic | HT-1080 IDH1 knockdown viability, ATP luminescence, 48 h | 2% of 360,000 active;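 also: 0% = DMSO wells and -100% = cell-free medium wells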
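Luminescent ATP read-out (CellTiter-Glo, 10 min at room temperature) after 48 h compound exposure at 37 °C gave viability of IDH1-knockdown HT-1080 cells. Activity was normalised to DMSO and cell-free wells, then fitted as concentration-response curves.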
MCF10A rereplic = A quantitative high throughput screen for small molecules that induce DNA re-replication in MCF 10a normal breast cells; MCF 10A DNA re-replication, Hoechst nuclear intensity, 48 h; Potency, µM (doses to about 46.1 µM), for inactives: at the highest dose activity, positive = re-replication, usual class: activators; 2.9% of 350,000 active; also: % of control where 0% means no effect; nearly all actives have a fitted effect of over 50% in size
KB-V1 MDR tox = qHTS assay for MDR1-selective chemotherapeutics: Primary screen using the drug-selected MDR subline cells KB-V1. AID 1347076, 2019. Potency, µM (series often up to 46.1 µM), hits mostly cytotoxic. KB-V1 MDR cells viability, CellTiter-Glo, 72 h. 3.4% of 400,000 active; also: % is scaled to controls: 0 for no effect and ±100 for the full control effect; nearly all actives have a fitted effect of over 60% in size
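Cytotoxicity via CellTiter-Glo luminescence after 72 h compound exposure at 37 degrees C. Cells: drug-selected KB-V1 line, DMEM phenol-red free plus 10% FBS. Compounds tested at multiple concentrations; normalized data fitted to concentration-effect curves.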
SW480 rereplic = A quantitative high throughput screen for small molecules that induce DNA re-replication in SW480 colon adenocarcinoma cells | SW480 DNA re-replication, Hoechst DNA content imaging, 48 h | Potency, µM (doses to about 46.1 µM), without a hit: at the top dose re-replication activation, actives largely listed as activators | 1.8% of 340,000 active | AID 624297, 2012; also: % of control where 0% means no effect; nearly all actives have a fitted effect of over 55% in size
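Cells (250 per well) received 23 nL compound or DMSO by pin tool and were kept 48 hr at 37 C, 5% CO2. Nuclei were then stained with Hoechst for 40 min and scanned for DNA content.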
* hit, by the source's call; i = inactive; ? = inconclusive; nt = no result shown; [ ] = another dose, or the depositor's remark. An excerpt weighted towards active compounds, which were near 8% of everything screened. Calls follow the shape of the dose curve; as a rule, active = well fitted curve in the direction sought with a large enough effect; inconclusive = small, poorly fitted or top-dose-only effect, or another doubt; inactive = no such curve, though single readings can be large; an effect the other way counts as inactive or inconclusive. Potency is read from the fitted curve at half-maximal effect.

SMILES | KB-3-1 tox | HT1080-NT tox | HT1080 IDH1KD tx | MCF10A rereplic | KB-V1 MDR tox | SW480 rereplic
CCOC(=O)C1CCCN(C(=O)c2cc3c(=O)n(C)c4ccccc4c3s2)C1 (stereo not given) | i | nt | nt | nt | i | nt
CCC1=C(CC2NCCc3ccccc32)CC2c3cc(OC)c(OC)cc3CCN2C1 (stereo not given) | 6.5µM* | ? | 6.5µM* | ? | ? | ?
CCCC(=O)Nc1cc(C)c(O)c(-c2nc3ncccc3o2)c1 | i | nt | nt | nt | i | nt
Cc1cc(C)c(S(=O)(=O)Nc2cccc3nsnc23)c(C)c1 | 18µM* | -1% | 0% | ? | 15µM* | 1%
Cn1c(SCC(=O)Nc2cccc(C(=O)O)c2)nnc1-c1cc2cc(Br)ccc2o1 | i | 1% | 7% | -3% | i | -1%
O=C(Nc1nnc(SCc2ccc(F)cc2)s1)c1ccco1 | i | -2% | -3% | 0% | i | 2%
C=CCNc1nc(NCc2ccc(NC(C)=O)cc2)c2sc(-c3ccccc3)cc2n1 | ? | 18µM* | -21% | nt | ? | nt
CCOc1ccc(C(=O)Nc2ccc(OCc3cc(=O)n4cccc(C)c4n3)cc2)cc1 | i | nt | nt | nt | i | nt
COc1cccc(-c2cc(C(=O)N3CCN(S(=O)(=O)c4ccc(Br)cc4)CC3)[nH]n2)c1 | i | 15% | -1% | ? | i | 12%
CCc1ccc(CNC(=O)CCCn2ccc3cc(S(=O)(=O)N4CCCC4)ccc32)cc1 | 5.8µM* | nt | nt | nt | ? | nt
CCn1c(SCC(N)=O)nc2cc(S(=O)(=O)N3CCOCC3)ccc21 | i | 20% | 7% | -2% | i | 1%
COc1cc(/C=C(\C#N)c2nc3ccccc3[nH]2)ccc1Oc1ccc([N+](=O)[O-])cn1 | i | ? | ? | ? | i | 21%
Cc1ccccc1N=C1Nc2ccccc2N[C@]12C[C@H]1CCCC(=O)N3CC[C@@H](C2)[C@@H]13 | i | nt | nt | nt | i | nt
Cc1ccc(NC(=O)COC(=O)CN2C(=O)COc3ccccc32)cc1 | i | 8% | 4% | 7% | i | -2%[9.22 µM]
O=C(CCN1CCN(C(c2ccccc2)c2ccccc2)CC1)N/N=C/c1ccc(O)cc1O | ? | ? | ? | 18% | i | 13%
Cc1cc2c(cc(C(=O)OCC(=O)NC3CCCCC3)n2C)o1 | i | -19% | -15% | 26µM* | ? | ?
COc1ccc(-c2onc(C)c2-c2ccccc2)c(O)c1 | ? | ? | 16µM* | ? | ? | ?
O=C(NCCOc1ccccc1F)c1cc([N+](=O)[O-])ccc1N1CCOCC1 | ? | 6.5µM* | 8.2µM* | ? | i | 9.2µM*
Cc1nn(-c2ccccc2)c(C)c1/C=N/NC(=O)c1cc(C23CC4CC(CC(C4)C2)C3)[nH]n1 | ? | ? | ? | 2.6µM* | ? | 20%
COC(=O)c1cccc(Nc2c(-c3cc(Br)ccc3O)nc3nc[nH]n23)c1 | i | nt | nt | nt | ? | nt
Cc1ccc(SCCC(=O)Nc2ccccc2C(=O)NC(C)C)cc1 | i | -7% | 1% | -16% | 2.9µM* | ?
O=[N+]([O-])c1cc(/C=N/OCc2c(Cl)cccc2Cl)ccc1N1CCOCC1 | ? | 4% | 1% | ? | 13µM* | ?
Cc1ccc(OCCn2cc(/C=C(\C#N)C(=O)NCC3CCCO3)c3ccccc32)cc1C (stereo not given) | i | -6% | 9% | ? | ? | ?
COC(C[C@@H]1O[C@H]1C(=O)[C@@H](C)OCc1ccccc1)OC | ? | 2% | 1% | ? | i | 23µM*
Cc1ccccc1-n1nc(C)c2cc(C(=O)N3CCN(S(=O)(=O)c4ccccc4)CC3)sc21 | i | 9% | 11% | 7% | 23µM* | -6%
SMILES | KB-3-1 tox | HT1080-NT tox | HT1080 IDH1KD tx | MCF10A rereplic | KB-V1 MDR tox | SW480 rereplic
Cn1c(=O)oc2cc(S(=O)(=O)N3CCCC(C(=O)N4CCN(c5ccc(F)cc5)CC4)C3)ccc21 (stereo not given) | i | nt | nt | nt | i | nt
CC(O)(c1ccc(F)c(F)c1)c1nc(-c2ccccc2)cs1 (stereo not given) | i | ? | ? | nt | i | nt
CC1CCCC(NC(=O)CC2Nc3ccccc3NC2=O)C1C (stereo not given) | i | -3% | 0% | 6% | 16µM* | -55%
CCn1c2ccccc2c2cc(/C=N/NC(=O)c3cccc(C)c3)ccc21 | ? | -4% | ? | 5.8µM* | 5.8µM* | ?
COc1cc(/C=N/NC(=O)c2cc(C34CC5CC(CC(C5)C3)C4)[nH]n2)ccc1O | i | -14% | -11% | 1.3µM* | i | 0%
O=C(N/N=C/c1cc([N+](=O)[O-])ccc1O)c1cccc(N2CCCC2=O)c1 | ? | ? | ? | 22% | i | 9.2µM*
O=C(Cn1nc(-c2ccccc2F)ccc1=O)Nc1ccc(S(=O)(=O)N2CCCCCC2)cc1 | i | 1% | -10% | 22% | 13µM* | 15µM*
CCOC(=O)CN1C(=O)S/C(=C\c2ccc(-c3ccc(C(=O)O)c(Cl)c3)o2)C1=O | i | 9% | 5% | 23µM* | i | 0.65µM*
OC[C@@H]1CCC[C@@H](n2cnc3c(=S)nc[nH]c32)O1 | ? | nt | nt | nt | i | nt
Cc1ccccc1N1C(=O)CC(Sc2nnc(-c3ccccc3)o2)C1=O (stereo not given) | i | ? | ? | ? | i | 16µM*
CC(C)=CCc1c(O)ccc(C(=O)Cc2ccccc2)c1O | i | ? | ? | 21µM* | i | 4%
COc1cccc(Nc2nc(C(N)CC(C)C)cs2)n1 (stereo not given) | i | ? | 16µM* | nt | i | nt
Cc1cc(C)c(C(=O)Cn2nc(C(=O)O)c3ccccc3c2=O)cc1C | i | 3% | -12% | -2% | i | 1%
O=C1NC(=S)S/C1=C\c1cccc([N+](=O)[O-])c1 | ? | -22% | -27% | 18µM* | ? | ?
COc1ccc2[nH]c(CN3CCN(CC=C(C)C)C(CCO)C3)c(C)c2c1 (stereo not given) | i | -8% | -4% | 16µM* | i | -10%
CCN(C(=O)Cn1nnc2sc(-c3ccccc3)cc2c1=O)c1cccc(C)c1 | i | nt | nt | nt | i | nt
